Here are results for 5 compounds from PubChem BioAssay.

Structures are written as SMILES. Calls of active or inactive are those of the source.

Test [1] in a line: small molecules captured by biotinylated probe aFSTL3 – biochemical, small-molecule microarray, fluorescence 635/667, stem cell growth factor project, primary screen (AID 1064).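 Note: measures binding of the biotinylated anti-FSTL3 antibody to printed compounds.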 The conditions noted are these: higher = more signal.
The nature of test [2]: binders from COS7 lysate, DM2A8 probe, primary screen, torsin A project, cell lysate, small-molecule microarray, fluorescence 635/667 (AID 1065). Particulars: higher = more signal, COS7 lysate expressing mutant human TOR1A.
Test [3] in a line: small molecules captured by biotinylated probe aFGF2 – biochemical, small-molecule microarray, fluorescence 635/667, stem cell growth factor project, primary screen (AID 1067).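 Note: measures binding of biotinylated aFGF2 protein to printed compounds on slides; z-score merges feature fluorescence and signal-to-noise across triplicate slides.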 Particulars: higher = more signal.
Test [4] in a line: small molecules captured by biotinylated probe aFGF10 – biochemical, small-molecule microarray, fluorescence 635/667, stem cell growth factor project, primary screen (AID 1071).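 Note: score merges 667 nm spot intensity and signal to noise from triplicate slides.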 Particulars: higher = more signal.
For test [5], the target named is Neurogenic locus notch homolog protein 2 (Homo sapiens) (UniProt Q04721). In words: small molecules binding Notch2 protein – biochemical, small-molecule microarray, 635 nm fluorescence, stem cell growth factors, primary screen (AID 1073). The conditions noted are these: higher = more signal.
Chain of Neurogenic locus notch homolog protein 2 (Homo sapiens) (Q04721 whole entry, looked up, canonical isoform): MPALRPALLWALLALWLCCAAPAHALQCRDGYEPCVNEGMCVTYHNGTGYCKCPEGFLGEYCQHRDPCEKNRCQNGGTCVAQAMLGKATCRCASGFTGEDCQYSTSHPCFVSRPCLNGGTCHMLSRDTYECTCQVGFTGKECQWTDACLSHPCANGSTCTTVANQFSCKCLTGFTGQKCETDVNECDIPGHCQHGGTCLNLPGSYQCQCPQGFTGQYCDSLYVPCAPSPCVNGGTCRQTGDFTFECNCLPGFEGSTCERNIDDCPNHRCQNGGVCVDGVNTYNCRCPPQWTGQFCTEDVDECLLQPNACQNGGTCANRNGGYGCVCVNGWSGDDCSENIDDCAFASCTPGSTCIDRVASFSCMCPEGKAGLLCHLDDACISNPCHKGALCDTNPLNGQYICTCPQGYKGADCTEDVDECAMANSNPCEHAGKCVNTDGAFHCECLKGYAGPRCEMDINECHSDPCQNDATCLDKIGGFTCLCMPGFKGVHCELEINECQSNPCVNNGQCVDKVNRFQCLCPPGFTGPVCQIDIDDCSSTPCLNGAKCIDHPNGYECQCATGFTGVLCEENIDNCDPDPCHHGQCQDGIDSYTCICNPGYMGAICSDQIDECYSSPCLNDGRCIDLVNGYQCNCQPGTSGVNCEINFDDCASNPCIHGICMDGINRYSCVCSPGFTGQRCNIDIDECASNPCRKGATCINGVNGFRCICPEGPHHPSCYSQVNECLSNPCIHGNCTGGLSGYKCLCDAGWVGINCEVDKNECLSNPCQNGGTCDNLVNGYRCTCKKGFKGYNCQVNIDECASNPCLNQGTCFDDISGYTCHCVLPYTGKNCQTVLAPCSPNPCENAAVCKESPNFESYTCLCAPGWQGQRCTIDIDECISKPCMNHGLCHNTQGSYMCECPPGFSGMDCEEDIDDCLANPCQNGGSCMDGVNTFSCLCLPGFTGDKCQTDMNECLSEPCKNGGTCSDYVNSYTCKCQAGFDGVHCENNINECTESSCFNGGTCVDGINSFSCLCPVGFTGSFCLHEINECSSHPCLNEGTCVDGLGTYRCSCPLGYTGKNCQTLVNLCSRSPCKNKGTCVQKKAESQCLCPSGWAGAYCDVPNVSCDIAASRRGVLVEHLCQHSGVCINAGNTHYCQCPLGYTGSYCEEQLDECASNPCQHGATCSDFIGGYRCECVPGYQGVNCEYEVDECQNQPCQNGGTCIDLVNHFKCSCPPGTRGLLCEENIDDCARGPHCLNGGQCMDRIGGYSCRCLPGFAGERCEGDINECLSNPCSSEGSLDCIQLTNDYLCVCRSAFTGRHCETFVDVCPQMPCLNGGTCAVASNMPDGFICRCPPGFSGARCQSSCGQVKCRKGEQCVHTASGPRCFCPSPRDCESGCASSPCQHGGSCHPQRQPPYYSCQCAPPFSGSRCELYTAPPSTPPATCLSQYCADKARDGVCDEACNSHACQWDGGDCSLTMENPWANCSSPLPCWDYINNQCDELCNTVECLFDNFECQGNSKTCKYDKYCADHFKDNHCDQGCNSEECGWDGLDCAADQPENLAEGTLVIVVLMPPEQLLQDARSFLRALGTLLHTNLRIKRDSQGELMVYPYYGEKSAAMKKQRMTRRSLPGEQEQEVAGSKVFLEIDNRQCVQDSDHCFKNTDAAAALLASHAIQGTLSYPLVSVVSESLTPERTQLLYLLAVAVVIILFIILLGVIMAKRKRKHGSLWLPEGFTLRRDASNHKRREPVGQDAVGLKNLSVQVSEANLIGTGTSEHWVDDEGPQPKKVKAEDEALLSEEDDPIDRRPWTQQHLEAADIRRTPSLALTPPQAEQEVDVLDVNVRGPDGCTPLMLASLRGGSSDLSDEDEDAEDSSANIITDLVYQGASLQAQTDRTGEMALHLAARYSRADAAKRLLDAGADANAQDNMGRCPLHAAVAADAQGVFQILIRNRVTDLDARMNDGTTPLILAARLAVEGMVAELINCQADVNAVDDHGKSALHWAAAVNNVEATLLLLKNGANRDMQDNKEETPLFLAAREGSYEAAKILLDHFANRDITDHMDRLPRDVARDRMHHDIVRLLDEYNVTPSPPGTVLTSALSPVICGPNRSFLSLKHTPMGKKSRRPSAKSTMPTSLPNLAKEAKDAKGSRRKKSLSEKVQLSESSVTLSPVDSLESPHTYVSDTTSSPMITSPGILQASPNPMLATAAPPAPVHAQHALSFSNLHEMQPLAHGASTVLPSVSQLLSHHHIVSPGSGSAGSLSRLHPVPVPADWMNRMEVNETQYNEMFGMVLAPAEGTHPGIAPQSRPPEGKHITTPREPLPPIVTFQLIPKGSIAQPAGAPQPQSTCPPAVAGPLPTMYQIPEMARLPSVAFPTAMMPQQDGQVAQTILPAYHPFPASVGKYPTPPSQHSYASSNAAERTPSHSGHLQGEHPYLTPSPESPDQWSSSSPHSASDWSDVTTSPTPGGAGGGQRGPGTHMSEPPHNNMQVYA
Test [6] addresses Pro-neuregulin-1, membrane-bound isoform (Homo sapiens) (UniProt Q02297). In words: small molecules binding neuregulin-1 protein – biochemical, small-molecule microarray, fluorescence 635/667, psychiatric disease protein project, primary screen (AID 1075).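 Note: score combines 667 nm spot fluorescence with signal to noise.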 Particulars: NRG1 binding, 635 nm fluorescence, higher = more signal.
The subject of test [7] is Neuregulin-1 EGF-like domain. The experiment in a line: small molecules binding NRG1 EGF domain – biochemical, small-molecule microarray, 635 nm fluorescence, primary screen (AID 1081).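 Note: binding of the protein to compounds printed on small-molecule microarray slides.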 The conditions noted are these: higher = more signal.
Test [8] is described as follows: FRG1 expression reporter modulators in myotubes – cell-based, C2C12 myotubes, firefly/Renilla luciferase, luminescence, FRG1 inhibition for FSHD, primary screen (AID 1084). The conditions noted are these: FRG1 promoter luciferase, higher = more signal, called active from +8 up or from −8 down.
Test [9] is described as follows: small molecules captured by biotinylated probe aFST – biochemical, small-molecule microarray, fluorescence 635/667, stem cell growth factor project, primary screen (AID 1086).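 Note: score merges 667 nm fluorescence with signal-to-noise of each printed compound spot.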 The conditions noted are these: higher = more signal.
A short description of test [10]: binders of probe aHhip on microarray, primary screen, stem cell growth factor project, biochemical, small-molecule microarray, fluorescence 635/667 (AID 1087).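 Note: score merges spot fluorescence at 667nm with spot signal to noise ratio.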 Particulars: higher = more signal.
Test [11] has as its system PRMT1 (protein arginine N-methyltransferase 1). The experiment in a line: small molecules binding arginine methyltransferase PRMT1 – biochemical, small-molecule microarray, 635 nm fluorescence, primary screen (AID 1088).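 Note: binding of Prmt1 protein to compounds spotted on small-molecule microarray slides.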 The conditions noted are these: higher = more signal.
A short description of test [12]: growth effects on S. cerevisiae YJM789 – YJM789 clinical isolate, OD600, 24 h, basal, primary screen (AID 1089).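 Note: growth of clinical yeast isolate S. cerevisiae YJM 789 seeded 1000 cells per well; test concentration not given here.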 Particulars: higher = more signal, called active from +8 up or from −8 down.
Test [13] can be described thus: S. pombe growth modifiers, basal conditions – strain 972, OD600, 24 h, no modulator, primary screen (AID 1090).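 Note: basal condition with compound alone and no growth modifier present; test concentration not given here.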 The conditions noted are these: S. pombe 972 growth, higher = more signal, called active from +8 up or from −8 down.
The nature of test [14]: budding yeast growth modifiers under rapamycin – strain BY4716, OD600, 96 h, primary screen (AID 1091). Note: test concentration not given here. The conditions noted are these: S. cerevisiae BY4716 + rapamycin, higher = more signal, called active from +8 up or from −8 down.
Test [15] deals with Torsin-1A-interacting protein 2 (Homo sapiens) (UniProt Q8NFQ8). The experiment in a line: small molecules binding lysate-expressed LULL1 – cell lysate, human LULL1 lysate, 635/667 nm fluorescence, primary screen (AID 1092).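 Note: probe is lysate of COS7 cells overexpressing human LULL1; score merges per-feature 667 nm fluorescence with signal-to-noise.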 The conditions noted are these: small-molecule microarray, hLULL1 lysate binding, 635 nm fluorescence; higher = more signal.
Test [16] can be described thus: optical density change of DRC41 E. coli – strain DRC41, OD650, 24 h, E. coli filamentation project, primary screen (AID 1093).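 Note: MC1000 strain lacking acrAB efflux and sulA so SOS filamentation is blocked; test concentration not given here.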 Particulars: E. coli DRC41 growth, higher = more signal, called active from +8 up or from −8 down.
A short description of test [17]: probe aLefty2 binding to arrayed compounds – biochemical, biotinylated probe, 635/667 nm fluorescence, primary screen (AID 1094).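 Note: score merges spot fluorescence near 667 nm with spot signal-to-noise ratio.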 The conditions noted are these: small-molecule microarray, higher = more signal.
Test [18] relates to Noggin (protein binding on small-molecule microarray). In words: small molecules binding Noggin protein – biochemical, 635/667 nm fluorescence, primary screen (AID 1095).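 Note: score merges 667 nm feature fluorescence with signal to noise over triplicate slides.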 Particulars: 635 nm fluorescence, higher = more signal.
For test [19], the target named is Neurogenic locus notch homolog protein 3 (Homo sapiens) (UniProt Q9UM47). The experiment in a line: small molecules binding NOTCH3 protein – biochemical, 635/667 nm fluorescence, primary screen (AID 1096). Particulars: small-molecule microarray, 635 nm fluorescence, higher = more signal.
Chain of Neurogenic locus notch homolog protein 3 (Homo sapiens) (Q9UM47 whole entry, looked up): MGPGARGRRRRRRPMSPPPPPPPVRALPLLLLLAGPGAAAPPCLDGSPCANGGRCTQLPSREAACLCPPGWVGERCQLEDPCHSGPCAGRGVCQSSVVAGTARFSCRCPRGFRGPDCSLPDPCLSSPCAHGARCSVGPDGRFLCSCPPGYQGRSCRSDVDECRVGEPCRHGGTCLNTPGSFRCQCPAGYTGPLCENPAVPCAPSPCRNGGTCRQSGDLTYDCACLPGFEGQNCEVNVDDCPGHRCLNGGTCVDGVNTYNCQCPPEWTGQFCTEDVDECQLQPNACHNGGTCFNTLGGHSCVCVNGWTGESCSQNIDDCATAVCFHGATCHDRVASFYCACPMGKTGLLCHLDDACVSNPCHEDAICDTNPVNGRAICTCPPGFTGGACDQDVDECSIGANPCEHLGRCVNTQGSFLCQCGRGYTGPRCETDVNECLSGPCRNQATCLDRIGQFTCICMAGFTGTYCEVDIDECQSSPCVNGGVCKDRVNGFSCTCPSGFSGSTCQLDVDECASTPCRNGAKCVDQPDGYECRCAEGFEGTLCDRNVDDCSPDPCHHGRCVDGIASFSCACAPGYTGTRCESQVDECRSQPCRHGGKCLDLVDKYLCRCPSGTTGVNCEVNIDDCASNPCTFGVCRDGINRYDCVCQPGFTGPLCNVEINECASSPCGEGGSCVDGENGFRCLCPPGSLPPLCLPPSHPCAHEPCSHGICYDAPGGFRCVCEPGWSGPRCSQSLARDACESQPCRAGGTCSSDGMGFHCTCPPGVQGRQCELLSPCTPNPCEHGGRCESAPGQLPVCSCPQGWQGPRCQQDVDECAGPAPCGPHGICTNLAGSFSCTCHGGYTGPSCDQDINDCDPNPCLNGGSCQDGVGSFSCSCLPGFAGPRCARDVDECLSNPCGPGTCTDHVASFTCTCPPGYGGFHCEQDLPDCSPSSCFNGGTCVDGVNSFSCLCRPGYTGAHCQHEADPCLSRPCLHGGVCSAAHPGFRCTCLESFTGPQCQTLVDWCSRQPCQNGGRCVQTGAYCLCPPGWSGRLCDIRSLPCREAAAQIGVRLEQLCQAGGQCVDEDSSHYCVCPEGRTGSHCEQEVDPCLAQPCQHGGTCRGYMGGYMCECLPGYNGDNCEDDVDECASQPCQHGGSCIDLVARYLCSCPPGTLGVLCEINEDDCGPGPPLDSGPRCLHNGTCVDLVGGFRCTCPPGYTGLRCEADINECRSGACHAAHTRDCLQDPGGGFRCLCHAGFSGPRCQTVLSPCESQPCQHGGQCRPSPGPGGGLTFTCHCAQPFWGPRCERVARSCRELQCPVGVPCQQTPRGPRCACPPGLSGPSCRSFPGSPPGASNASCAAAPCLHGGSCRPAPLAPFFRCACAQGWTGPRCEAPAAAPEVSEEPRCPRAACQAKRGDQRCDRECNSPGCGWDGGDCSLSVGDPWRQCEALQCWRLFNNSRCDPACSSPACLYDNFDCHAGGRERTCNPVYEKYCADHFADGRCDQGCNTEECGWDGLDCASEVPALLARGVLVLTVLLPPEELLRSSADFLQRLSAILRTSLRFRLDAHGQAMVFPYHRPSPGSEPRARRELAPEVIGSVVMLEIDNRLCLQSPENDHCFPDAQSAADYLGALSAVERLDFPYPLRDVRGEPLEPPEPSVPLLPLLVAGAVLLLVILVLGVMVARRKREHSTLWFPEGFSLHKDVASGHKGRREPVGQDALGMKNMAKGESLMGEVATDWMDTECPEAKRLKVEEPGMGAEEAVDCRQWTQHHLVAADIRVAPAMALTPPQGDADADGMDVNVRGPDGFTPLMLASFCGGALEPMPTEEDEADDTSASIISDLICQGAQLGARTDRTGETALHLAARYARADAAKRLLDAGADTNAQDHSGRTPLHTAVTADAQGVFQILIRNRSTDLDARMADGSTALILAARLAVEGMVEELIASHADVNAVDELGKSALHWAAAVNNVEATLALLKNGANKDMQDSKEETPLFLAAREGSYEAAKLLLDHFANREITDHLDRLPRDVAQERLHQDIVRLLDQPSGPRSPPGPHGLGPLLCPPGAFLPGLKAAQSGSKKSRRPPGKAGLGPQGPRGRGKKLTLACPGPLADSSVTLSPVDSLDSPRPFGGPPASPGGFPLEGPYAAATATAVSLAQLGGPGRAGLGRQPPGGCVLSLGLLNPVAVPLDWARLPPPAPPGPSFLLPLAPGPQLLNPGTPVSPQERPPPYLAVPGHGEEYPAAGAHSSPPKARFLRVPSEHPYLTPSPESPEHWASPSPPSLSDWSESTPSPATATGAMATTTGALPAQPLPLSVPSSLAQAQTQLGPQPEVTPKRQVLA
Test [20] in a line: probe aEGFR binding to arrayed compounds – biochemical, biotinylated probe, 635/667 nm fluorescence, primary screen (AID 1097).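 Note: probe is a biotinylated anti-EGFR antibody binding compounds printed on slides; score combines fluorescence near 667 nm and signal to noise of each spot.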 Particulars: small-molecule microarray, higher = more signal.

Consider `C[C@H](ON=C1[C@H]2CCn3c(=O)n(-c4ccccc4)c(=O)n3[C@H]2[C@H](O)[C@@H]2O[C@H]12)c1cn([C@H](CO)Cc2ccccc2)nn1`, for which the composite z-score in test [1] is -0.317; in test [2] it was 0.386; in [3] it was -0.0189; in test [4], 0.347; in [5] it was 0.862; in test [6] it was -0.0139. Further, the composite z-score in test [7] is 0.764; in test [9] it was 0.138; in test [10], 1.13; in [11], 0.171; in test [15], 0.664; in test [17], -0.175. Besides, the composite z-score in test [18] came to 0.222; in [19], 0.518; in test [20], 0.0544. Moreover, the z-score in [8] was 0.68 (inactive); in test [12], -0.915 (inactive); in test [13], -0.348 (inactive); in test [14] it was -0.173 (inactive); in test [16], 0.547 (inactive).

Consider `COC(=O)CC=C[C@@H](C)[C@@H](C=NO[C@@H](C)c1cn([C@H](CO)Cc2ccccc2)nn1)NS(=O)(=O)c1ccc(C)cc1`, for which the composite z-score in test [1] is -0.315; in test [2] it was 0.712; in [3], -0.161; in [4], 0.166; in test [5] it was 0.0829; in test [6], -0.0443. In addition, the composite z-score was 0.75 in [7]; 0.279 in [9]; 0.251 in test [10]; 0.526 in [11]; 0.112 in test [15]; -0.247 in test [17]. The composite z-score is 0.321 in test [18], 0.381 in test [19] and -0.0398 in [20]. The z-score is -1.1 (inactive) in test [8]; -2.32 (inactive) in test [12]; -1.2 (inactive) in test [13]; -0.88 (inactive) in [14]; 0.122 (inactive) in test [16].

Consider `Cc1cc2c(nc1C)CCCN2CC(O)CN1CCCc2nc(C)c(C)cc21`, for which the composite z-score in [1] came to 0.472; in [2] it was 1.49; in test [3], 0.178; in test [4] it was 0.204; in test [5], 0.4; in [6], 0.752. Also, the composite z-score in test [7] came to 0.998; in [9], 0.759; in test [10], 1.35; in test [11] it was 0.692; in [15] it was 1.89; in test [17] it was 0.256. The composite z-score in test [18] is 0.256; in test [19], 0.625; in test [20], -0.002. Also, the z-score in test [8] was -0.0397 (inactive); in test [12], 0.623 (inactive); in test [13], 0.73 (inactive); in [14], -0.238 (inactive); in test [16], -0.605 (inactive).

Consider `COC(=O)CC=C[C@@H](C)[C@H](OCc1cccc(-c2ccccc2)c1)C1CCCCC1`, for which the composite z-score is -0.131 in [1]; 0.0473 in [2]; -0.174 in [3]; -0.208 in test [4]; 0.813 in test [5]; 0.654 in test [6]. Besides, the composite z-score is 0.359 in test [7]; -0.48 in test [9]; 0.189 in test [10]; -0.526 in test [11]; -0.311 in test [15]; -0.321 in [17]. In addition, the results for the composite z-score in [18], in [19] and in test [20] were -0.274, -0.395 and -0.27, respectively. Moreover, the z-score in [8] was 1.38 (inactive); in [12] it was 1.44 (inactive); in test [13] it was -0.915 (inactive); in [14], 1.45 (inactive); in [16], 0.109 (inactive).

Regarding `CCOC(=O)[C@H](Cc1ccccc1)NC(=O)CCC1CC(OC(=O)NCc2cccc3ccccc23)CC2(CCCC(COC(=O)NCC(c3ccccc3)c3ccccc3)O2)O1` (stereo not given in full), the composite z-score is -0.222 in test [1]; 0.578 in test [2]; -0.0753 in test [3]; 0.326 in [4]; 0.928 in [5]; 0.301 in test [6]. The composite z-score is 1.04 in [7]; 0.329 in test [9]; -0.169 in [10]; 1.5 in test [11]; 1.17 in test [15]; -0.147 in test [17]. The composite z-score in test [18] worked out at 0.504; in [19], 0.851; in test [20], 0.0117. The z-score is 0.631 (inactive) in test [8]; -0.803 (inactive) in test [12]; -0.463 (inactive) in test [13]; -1.07 (inactive) in test [14]; -1.09 (inactive) in test [16].
